In PubChem BioAssay (NCI):
Compounds without any hit were thinned out: in the full panel of roughly 83,000, 20% have a hit.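 Compound tested at a single concentration for 48 hours in 96-well plates; a percent growth value below 10 was scored as active.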 Values without a mark were called inactive. The source made the active and inactive calls.

Assays:
Assay in all cases: NCI-60 one-dose screen, 48 h (100 = growth as untreated, 0 = no growth, -100 = all killed)
Details in all cases: 10 µM unless noted
HCT-15 colon = system: HCT-15 colon
HT29 colon = system: HT29 colon
SNB-75 CNS = system: SNB-75 CNS
SNB-19 CNS = system: SNB-19 CNS
U251 CNS = system: U251 CNS
PC-3 prostate = system: PC-3 prostate
SK-MEL-5 melanoma = system: SK-MEL-5 melanoma
UACC-62 melanoma = system: UACC-62 melanoma
LOX IMVI melanoma = system: LOX IMVI melanoma
SK-MEL-28 melanoma = system: SK-MEL-28 melanoma
SK-MEL-2 melanoma = system: SK-MEL-2 melanoma
EKVX NSCLC = system: EKVX NSCLC
SN12C renal = system: SN12C renal
UO-31 renal = system: UO-31 renal
TK-10 renal = system: TK-10 renal
ACHN renal = system: ACHN renal
CAKI-1 renal = system: CAKI-1 renal
A498 renal = system: A498 renal
CCRF-CEM leukemia = system: CCRF-CEM leukemia
MOLT-4 leukemia = system: MOLT-4 leukemia

Row | SMILES | growth (HCT-15 colon) | growth (HT29 colon) | growth (SNB-75 CNS) | growth (SNB-19 CNS) | growth (U251 CNS) | growth (PC-3 prostate) | growth (SK-MEL-5 melanoma) | growth (UACC-62 melanoma) | growth (LOX IMVI melanoma) | growth (SK-MEL-28 melanoma) | growth (SK-MEL-2 melanoma) | growth (EKVX NSCLC) | growth (SN12C renal) | growth (UO-31 renal) | growth (TK-10 renal) | growth (ACHN renal) | growth (CAKI-1 renal) | growth (A498 renal) | growth (CCRF-CEM leukemia) | growth (MOLT-4 leukemia)
1 | NS(=O)(=O)c1ccc(Nc2nc(Nc3ccccc3)nc3nnc(SCC(=O)NC4CCCCC4)n23)cc1 | 104% | 113% | 115% | 101% | 104% | 98.5% | 105% | 92.3% | 101% | 105% | 106% | 103% | 100% | 80.8% | 104% | 99.1% | 83.7% | 97.2% | 101% | 101%
2 | CCC(CC)N1C(=O)/C(=c2\sc3n(c2=O)NC2C(N=3)N(CC)C(=O)N2CC)c2ccccc21 (stereo not given) | 34.5% | 44.7% | 67.9% | 71.4% | 58.9% | 43.9% | 55.6% | 39.9% | 39.3% | 57% | 101% | 59.6% | 56% | 54.4% | 127% | 50.4% | 50.8% | 52.3% | 55.3% | 59.8%
3 | COc1cc2nc(Cl)nc(Nc3cccc(C4=Nc5c(N)nc(N)nc5NC(c5ccccc5)C4)c3)c2cc1OC (stereo not given) | 48.6% | 90.3% | 75% | 95.6% | 60.4% | 75.1% | 73.6% | 91.3% | 68% | 105% | 88.8% | 96.7% | 93.4% | 94.4% | 110% | 91.8% | 96.1% | 88.9% | 34.8% | 54.5%
4 | CS(=O)(=O)c1ncc(-c2ccccc2)cn1 | 89.1% | 105% | 110% | 98.1% | 99.3% | 100% | 93% | 89% | 84.6% | 98% | 97.6% | 97.1% | 96.4% | 85.1% | 97.3% | 97.3% | 107% | 86.5% | 86.6% | 97.2%
5 | COc1cc(Cn2cc3c(c2)-c2onc(CN4CCCC4)c2CC3)cc(OC)c1OC | 94.7% | 105% | 104% | 90.6% | 96.8% | 92.5% | 79.8% | 81.2% | 97.6% | 95.2% | 101% | 75.9% | 96.7% | 78.1% | 111% | 97.5% | 91.7% | 94.4% | 89% | 91.8%
6 | O=C(CSc1nnc(-c2ccc(Cl)cc2)n1-c1ccccc1)Nc1ccc(Br)cc1 | 67% | 21.3% | -33.7% (active) | 35% | -51.8% (active) | 13.5% | 31.2% | 20.2% | -54.5% (active) | 33.4% | 80.9% | 24.9% | -42.9% (active) | -19.4% (active) | -55.7% (active) | -81.9% (active) | -53.6% (active) | -60.8% (active) | 41% | 61.1%
7 | O=C(CNc1nc(-c2cccc([N+](=O)[O-])c2)cs1)Nc1cccc(Cl)c1 | 98.4% | 116% | 101% | 99.5% | 106% | 98.5% | 103% | 92.7% | 115% | 104% | 107% | 89.2% | 99.4% | 80.5% | 149% | 101% | 106% | 93% | 103% | 101%
8 | COc1cc(Cn2cc3c(c2)-c2onc(CN4CCOCC4)c2CC3)cc(OC)c1OC | 97.9% | 104% | 117% | 97.2% | 102% | 91.6% | 74.9% | 78.8% | 100% | 105% | 104% | 83% | 95.5% | 78.7% | 107% | 99.5% | 94.7% | 114% | 96.9% | 98.3%
9 | COc1ccc(-n2c(/C=C3\C(=O)Nc4ccccc43)ccc2CO)cc1 | 89.7% | 105% | 101% | 90% | 95.1% | 96.4% | 94.5% | 83.3% | 94.6% | 101% | 104% | 94.7% | 104% | 74.1% | 105% | 93.6% | 84.6% | 107% | 97.8% | 90.2%
10 | CCO/C=N/C1=C(C#N)C(c2ccc(F)cc2)c2sc3c(C)cccc3c2O1 (stereo not given) | 11.9% | 9.76% (active) | 8.13% (active) | 18.2% | 21.8% | 14.5% | 4.34% (active) | 12.8% | 9.65% (active) | 56.2% | 42.7% | 44.6% | 17.3% | 27.9% | 66.4% | 23.1% | 28.4% | -0.888% (active) | 21.1% | 23.1%
11 | COc1ccc(/C=N/NC(=O)c2cn(C3CC3)c3c(OC)c(N4CC5CCCNC5C4)c(F)cc3c2=O)cc1 (stereo not given) | 47.6% | 32.4% | 93.1% | 96.6% | 89.4% | 75.1% | 87.1% | 100% | 19.6% | 92.8% | 107% | 102% | 81% | 62.4% | 116% | 88.7% | 82.9% | 83.3% | 63.6% | 60.4%
12 | COc1ccc([C@@H]2[C@@H](O)C(=O)N2c2cc(OC)c(OC)c(OC)c2)cc1F | 7.95% (active) | -31.9% (active) | 17.6% | 24.7% | 12.2% | 20.9% | -34% (active) | 33.4% | -4.8% (active) | 68.6% | -5.37% (active) | 41.8% | 28.7% | 30.1% | 86.3% | 28.4% | 30.3% | -29.5% (active) | 18.5% | 15.8%
13 | CC(=O)c1ccc(Nc2nc(SCC(C)C)nc(-c3ccccc3)c2C#N)cc1 | 95.3% | 106% | 93.3% | 38.5% | 32.4% | 104% | 99.7% | 75.3% | 86.9% | 101% | 76.7% | 88.6% | 95.9% | 111% | 98.4% | 47.8% | 69.6% | 107% | 102% | 102%
14 | Cn1cc(-c2nc(N)nnc2-c2c[nH]c3ccccc23)c2cc(Br)ccc21 | 24.5% | 5.93% (active) | 7.38% (active) | 27% | 23.1% | 6.53% (active) | 22.7% | 21% | 24% | 55.2% | 19.5% | 45.6% | 27.9% | 33.5% | 88.6% | 38.9% | 25.2% | -12.1% (active) | 7.57% (active) | 8.98% (active)
15 | CCN(CC)c1ccc2c(c1)Oc1nc(N)c(C#N)c(N)c1C2Sc1ccc(F)cc1 (stereo not given) | -84.8% (active) | -42.4% (active) | -3.74% (active) | -94.9% (active) | -73.4% (active) | -74% (active) | -96.2% (active) | -52.5% (active) | -92.6% (active) | -62% (active) | -61.3% (active) | -85.8% (active) | -77.8% (active) | -99.5% (active) | -33.6% (active) | -91% (active) | -81.9% (active) | -1.93% (active) | -23% (active) | -12.8% (active)
